The source of these data is ChEMBL document CHEMBL1961873, “Compounds: GSK PKIS; Assays: Nanosyn kinase panel” (2012).

Experiment [1] concerns the target Fibroblast growth factor receptor 4 (Homo sapiens) (UniProt P22455). As to conditions: at 1 µM.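 Further: reported figure is the averaged percent inhibition of FGFR4, from the GSK PKIS kinase screening panel.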
For experiment [2], the target named is Tyrosine-protein kinase Fgr (Homo sapiens) (UniProt P09769). The conditions noted are these: at 0.1 µM.
Experiment [3] shares this target. As to conditions: at 1 µM.
For experiment [4], the target named is Vascular endothelial growth factor receptor 1 (Homo sapiens) (UniProt P17948). The conditions noted are these: at 0.1 µM.
For experiment [5] the target is unchanged. The conditions noted are these: at 1 µM.
Experiment [6] concerns the target Receptor-type tyrosine-protein kinase FLT3 (Homo sapiens) (UniProt P36888). As to conditions: at 0.1 µM.
Experiment [7] shares this target. As to conditions: at 1 µM.
Experiment [8] relates to T1, Receptor-type tyrosine-protein kinase FLT3 (Homo sapiens), P36888 [D835Y].
T1 sequence (whole entry): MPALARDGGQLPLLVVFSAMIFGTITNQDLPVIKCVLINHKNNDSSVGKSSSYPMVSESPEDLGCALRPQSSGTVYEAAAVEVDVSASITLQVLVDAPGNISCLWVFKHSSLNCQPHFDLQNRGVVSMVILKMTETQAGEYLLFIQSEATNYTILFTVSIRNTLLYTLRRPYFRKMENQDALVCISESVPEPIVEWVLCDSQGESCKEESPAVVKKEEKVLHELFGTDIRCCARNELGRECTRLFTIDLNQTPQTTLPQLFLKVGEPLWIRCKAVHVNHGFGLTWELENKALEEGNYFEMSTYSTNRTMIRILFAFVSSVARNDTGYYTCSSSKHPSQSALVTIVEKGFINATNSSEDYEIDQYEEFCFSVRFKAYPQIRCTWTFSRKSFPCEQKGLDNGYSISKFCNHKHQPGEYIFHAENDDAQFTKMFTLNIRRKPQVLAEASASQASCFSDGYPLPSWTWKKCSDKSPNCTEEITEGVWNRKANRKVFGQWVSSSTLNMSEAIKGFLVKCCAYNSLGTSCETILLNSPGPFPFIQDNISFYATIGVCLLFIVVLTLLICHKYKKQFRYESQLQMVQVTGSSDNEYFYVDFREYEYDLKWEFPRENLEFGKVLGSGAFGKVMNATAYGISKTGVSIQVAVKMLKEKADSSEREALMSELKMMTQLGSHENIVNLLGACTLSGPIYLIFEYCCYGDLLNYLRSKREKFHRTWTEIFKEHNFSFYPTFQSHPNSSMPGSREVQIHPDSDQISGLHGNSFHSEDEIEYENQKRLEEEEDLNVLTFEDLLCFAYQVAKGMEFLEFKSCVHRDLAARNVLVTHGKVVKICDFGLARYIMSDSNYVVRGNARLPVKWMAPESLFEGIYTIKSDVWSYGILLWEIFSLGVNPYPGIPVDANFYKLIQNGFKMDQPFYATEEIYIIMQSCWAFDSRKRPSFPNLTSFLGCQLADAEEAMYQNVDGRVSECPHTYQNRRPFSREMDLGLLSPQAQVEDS
As to conditions: at 0.1 µM.

Experiment [9] concerns the target Non-receptor tyrosine-protein kinase TYK2 (Homo sapiens) (UniProt P29597). As to conditions: at 1 µM.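 Further: values are mean percent inhibition of TYK2 kinase.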
Experiment [10] concerns the target T2, Tyrosine-protein kinase receptor TYRO3 (Homo sapiens) (UniProt Q06418).
T2 sequence (whole entry): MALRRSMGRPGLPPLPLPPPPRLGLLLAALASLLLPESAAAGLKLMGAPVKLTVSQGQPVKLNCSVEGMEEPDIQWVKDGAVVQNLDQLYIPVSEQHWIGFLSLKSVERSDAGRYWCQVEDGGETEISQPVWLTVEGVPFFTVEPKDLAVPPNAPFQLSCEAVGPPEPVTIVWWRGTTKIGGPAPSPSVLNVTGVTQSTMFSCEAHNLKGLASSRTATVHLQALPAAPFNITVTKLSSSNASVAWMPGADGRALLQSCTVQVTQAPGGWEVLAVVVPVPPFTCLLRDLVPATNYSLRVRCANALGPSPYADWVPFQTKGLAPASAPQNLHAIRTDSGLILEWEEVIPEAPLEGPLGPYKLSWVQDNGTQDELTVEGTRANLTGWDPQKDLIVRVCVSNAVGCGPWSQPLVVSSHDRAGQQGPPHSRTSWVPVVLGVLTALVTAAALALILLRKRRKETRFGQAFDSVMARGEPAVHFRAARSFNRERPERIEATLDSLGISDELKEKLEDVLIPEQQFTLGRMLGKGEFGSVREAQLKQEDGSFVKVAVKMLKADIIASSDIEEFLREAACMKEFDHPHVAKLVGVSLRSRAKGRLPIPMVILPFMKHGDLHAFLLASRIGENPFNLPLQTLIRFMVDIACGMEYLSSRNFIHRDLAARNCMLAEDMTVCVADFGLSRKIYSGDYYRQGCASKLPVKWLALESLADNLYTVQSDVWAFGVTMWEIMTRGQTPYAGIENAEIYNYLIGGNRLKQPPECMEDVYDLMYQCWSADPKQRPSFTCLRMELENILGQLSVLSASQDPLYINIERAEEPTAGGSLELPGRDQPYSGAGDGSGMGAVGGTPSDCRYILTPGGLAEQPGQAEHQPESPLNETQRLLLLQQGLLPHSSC
As to conditions: at 0.1 µM.

The target of experiment [11] is T2, Tyrosine-protein kinase receptor TYRO3 (Homo sapiens). As to conditions: at 1 µM.
Experiment [12] concerns the target Tyrosine-protein kinase Yes (Homo sapiens) (UniProt P07947). The conditions noted are these: at 0.1 µM.
The target is the same in experiment [13]. The conditions noted are these: at 1 µM.
Experiment [14] has as its target T3, Tyrosine-protein kinase ZAP-70 (Homo sapiens) (UniProt P43403).
T3 sequence (whole entry): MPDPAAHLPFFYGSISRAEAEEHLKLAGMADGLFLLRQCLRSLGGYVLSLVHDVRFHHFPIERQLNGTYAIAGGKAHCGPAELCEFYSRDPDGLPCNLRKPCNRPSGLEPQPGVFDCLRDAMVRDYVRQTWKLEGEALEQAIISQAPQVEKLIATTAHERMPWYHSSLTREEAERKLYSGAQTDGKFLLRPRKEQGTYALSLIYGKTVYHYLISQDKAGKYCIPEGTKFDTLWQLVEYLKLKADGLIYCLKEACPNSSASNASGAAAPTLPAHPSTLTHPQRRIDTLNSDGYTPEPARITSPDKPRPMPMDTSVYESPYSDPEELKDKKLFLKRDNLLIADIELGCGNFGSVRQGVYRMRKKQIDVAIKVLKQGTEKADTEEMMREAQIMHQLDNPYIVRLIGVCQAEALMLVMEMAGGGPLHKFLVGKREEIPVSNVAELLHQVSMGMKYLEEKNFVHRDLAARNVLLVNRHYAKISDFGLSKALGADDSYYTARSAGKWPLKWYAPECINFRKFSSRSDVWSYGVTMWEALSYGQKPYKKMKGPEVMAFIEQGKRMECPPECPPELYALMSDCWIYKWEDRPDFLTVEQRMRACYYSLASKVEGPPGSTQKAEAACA
The conditions noted are these: at 0.1 µM.

For experiment [15], the target named is T3, Tyrosine-protein kinase ZAP-70 (Homo sapiens). The conditions noted are these: at 1 µM.
The target of experiment [16] is Serine/threonine-protein kinase B-raf (Homo sapiens) (UniProt P15056). The conditions noted are these: at 0.1 µM.
For experiment [17] the target is unchanged. As to conditions: at 1 µM.
Experiment [18] relates to Serine/threonine-protein kinase B-raf (Homo sapiens), P15056 [V600E]. The conditions noted are these: at 0.1 µM.
The test system is the same in experiment [19]. The conditions noted are these: at 1 µM.
Experiment [20] has as its target RAF proto-oncogene serine/threonine-protein kinase (Homo sapiens) (UniProt P04049). The conditions noted are these: at 0.1 µM.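 Further: values are mean CRAF kinase inhibition from profiling of the GSK Published Kinase Inhibitor Set.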

Sequence of Tyrosine-protein kinase Fgr (Homo sapiens) (P09769 2-529 limits assumed): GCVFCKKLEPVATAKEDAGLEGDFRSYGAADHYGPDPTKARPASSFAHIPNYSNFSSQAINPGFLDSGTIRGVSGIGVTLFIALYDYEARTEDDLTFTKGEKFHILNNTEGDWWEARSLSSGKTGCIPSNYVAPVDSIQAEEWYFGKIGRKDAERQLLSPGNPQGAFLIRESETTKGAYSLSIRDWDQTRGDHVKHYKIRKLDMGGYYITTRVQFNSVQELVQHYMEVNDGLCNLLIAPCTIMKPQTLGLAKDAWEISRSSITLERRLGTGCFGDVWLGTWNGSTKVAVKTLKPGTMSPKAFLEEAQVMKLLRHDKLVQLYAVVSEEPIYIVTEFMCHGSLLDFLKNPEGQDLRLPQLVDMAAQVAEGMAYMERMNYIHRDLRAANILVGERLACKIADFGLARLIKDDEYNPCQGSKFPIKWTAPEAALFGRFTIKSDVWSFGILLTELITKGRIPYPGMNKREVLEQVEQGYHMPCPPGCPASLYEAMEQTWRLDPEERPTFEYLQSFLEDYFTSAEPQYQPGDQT
Sequence of Non-receptor tyrosine-protein kinase TYK2 (Homo sapiens) (P29597 whole entry): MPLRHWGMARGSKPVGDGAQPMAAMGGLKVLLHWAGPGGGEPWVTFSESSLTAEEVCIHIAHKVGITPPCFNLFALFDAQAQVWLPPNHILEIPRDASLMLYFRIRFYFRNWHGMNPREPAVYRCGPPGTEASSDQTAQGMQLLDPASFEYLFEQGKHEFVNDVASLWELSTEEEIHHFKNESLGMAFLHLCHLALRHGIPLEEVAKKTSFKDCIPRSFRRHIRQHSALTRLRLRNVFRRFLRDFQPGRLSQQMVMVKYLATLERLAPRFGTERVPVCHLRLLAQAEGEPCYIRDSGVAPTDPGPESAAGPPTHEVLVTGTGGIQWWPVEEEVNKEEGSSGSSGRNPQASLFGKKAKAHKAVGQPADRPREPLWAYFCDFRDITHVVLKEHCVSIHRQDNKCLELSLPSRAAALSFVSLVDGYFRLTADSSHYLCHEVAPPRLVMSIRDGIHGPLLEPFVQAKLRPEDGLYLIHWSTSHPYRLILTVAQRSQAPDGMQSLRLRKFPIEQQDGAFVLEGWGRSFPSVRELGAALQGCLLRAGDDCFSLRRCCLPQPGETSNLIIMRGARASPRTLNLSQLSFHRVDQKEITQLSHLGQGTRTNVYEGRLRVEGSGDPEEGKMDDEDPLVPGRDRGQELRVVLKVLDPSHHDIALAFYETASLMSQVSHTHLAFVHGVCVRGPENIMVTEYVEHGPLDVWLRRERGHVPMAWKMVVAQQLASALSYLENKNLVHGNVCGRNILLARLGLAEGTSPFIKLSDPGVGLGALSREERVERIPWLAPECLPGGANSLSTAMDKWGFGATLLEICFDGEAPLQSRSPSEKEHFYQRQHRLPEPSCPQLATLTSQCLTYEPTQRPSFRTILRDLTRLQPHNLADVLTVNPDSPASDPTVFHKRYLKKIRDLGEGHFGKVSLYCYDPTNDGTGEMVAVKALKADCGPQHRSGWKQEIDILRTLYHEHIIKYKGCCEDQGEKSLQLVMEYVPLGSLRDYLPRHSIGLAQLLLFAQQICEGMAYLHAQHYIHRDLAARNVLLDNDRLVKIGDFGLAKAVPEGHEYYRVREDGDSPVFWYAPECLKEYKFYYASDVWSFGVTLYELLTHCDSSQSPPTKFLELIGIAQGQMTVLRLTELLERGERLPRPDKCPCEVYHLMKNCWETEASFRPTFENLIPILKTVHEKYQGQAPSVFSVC
Sequence of Vascular endothelial growth factor receptor 1 (Homo sapiens) (P17948 whole entry): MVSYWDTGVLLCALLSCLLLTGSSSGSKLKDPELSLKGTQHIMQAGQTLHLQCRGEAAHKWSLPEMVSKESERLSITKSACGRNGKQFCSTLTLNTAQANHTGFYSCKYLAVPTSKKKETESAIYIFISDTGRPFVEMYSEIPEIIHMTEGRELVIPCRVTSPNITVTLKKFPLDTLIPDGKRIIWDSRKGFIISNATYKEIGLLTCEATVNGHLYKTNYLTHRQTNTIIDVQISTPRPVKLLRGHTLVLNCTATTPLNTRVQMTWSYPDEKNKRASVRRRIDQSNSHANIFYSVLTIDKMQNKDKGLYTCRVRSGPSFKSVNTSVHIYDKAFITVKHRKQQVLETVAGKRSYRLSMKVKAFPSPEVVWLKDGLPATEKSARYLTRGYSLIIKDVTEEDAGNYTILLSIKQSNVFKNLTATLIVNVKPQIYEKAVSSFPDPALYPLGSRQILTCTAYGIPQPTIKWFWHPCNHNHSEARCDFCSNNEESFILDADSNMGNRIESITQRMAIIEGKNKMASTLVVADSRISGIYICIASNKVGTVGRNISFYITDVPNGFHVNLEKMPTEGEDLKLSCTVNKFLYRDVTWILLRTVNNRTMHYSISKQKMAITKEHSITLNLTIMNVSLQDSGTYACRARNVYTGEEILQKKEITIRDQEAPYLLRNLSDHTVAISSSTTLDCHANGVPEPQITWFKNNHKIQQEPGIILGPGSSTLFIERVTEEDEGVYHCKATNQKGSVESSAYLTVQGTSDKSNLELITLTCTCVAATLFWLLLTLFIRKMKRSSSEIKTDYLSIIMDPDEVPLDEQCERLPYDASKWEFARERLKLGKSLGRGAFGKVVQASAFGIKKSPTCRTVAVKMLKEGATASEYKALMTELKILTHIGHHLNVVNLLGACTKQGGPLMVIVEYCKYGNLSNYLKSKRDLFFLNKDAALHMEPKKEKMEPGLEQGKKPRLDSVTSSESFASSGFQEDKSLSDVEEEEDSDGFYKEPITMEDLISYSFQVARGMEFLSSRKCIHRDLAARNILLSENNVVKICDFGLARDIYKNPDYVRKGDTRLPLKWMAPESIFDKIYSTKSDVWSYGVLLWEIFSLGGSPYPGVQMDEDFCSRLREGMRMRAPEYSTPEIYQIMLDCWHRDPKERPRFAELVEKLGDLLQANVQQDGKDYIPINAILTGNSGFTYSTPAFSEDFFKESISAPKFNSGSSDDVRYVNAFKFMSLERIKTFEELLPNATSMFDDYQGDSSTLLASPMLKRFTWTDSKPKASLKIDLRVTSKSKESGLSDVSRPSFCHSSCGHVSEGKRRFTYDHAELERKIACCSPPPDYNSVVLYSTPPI
Sequence of Serine/threonine-protein kinase B-raf (Homo sapiens) (P15056 whole entry): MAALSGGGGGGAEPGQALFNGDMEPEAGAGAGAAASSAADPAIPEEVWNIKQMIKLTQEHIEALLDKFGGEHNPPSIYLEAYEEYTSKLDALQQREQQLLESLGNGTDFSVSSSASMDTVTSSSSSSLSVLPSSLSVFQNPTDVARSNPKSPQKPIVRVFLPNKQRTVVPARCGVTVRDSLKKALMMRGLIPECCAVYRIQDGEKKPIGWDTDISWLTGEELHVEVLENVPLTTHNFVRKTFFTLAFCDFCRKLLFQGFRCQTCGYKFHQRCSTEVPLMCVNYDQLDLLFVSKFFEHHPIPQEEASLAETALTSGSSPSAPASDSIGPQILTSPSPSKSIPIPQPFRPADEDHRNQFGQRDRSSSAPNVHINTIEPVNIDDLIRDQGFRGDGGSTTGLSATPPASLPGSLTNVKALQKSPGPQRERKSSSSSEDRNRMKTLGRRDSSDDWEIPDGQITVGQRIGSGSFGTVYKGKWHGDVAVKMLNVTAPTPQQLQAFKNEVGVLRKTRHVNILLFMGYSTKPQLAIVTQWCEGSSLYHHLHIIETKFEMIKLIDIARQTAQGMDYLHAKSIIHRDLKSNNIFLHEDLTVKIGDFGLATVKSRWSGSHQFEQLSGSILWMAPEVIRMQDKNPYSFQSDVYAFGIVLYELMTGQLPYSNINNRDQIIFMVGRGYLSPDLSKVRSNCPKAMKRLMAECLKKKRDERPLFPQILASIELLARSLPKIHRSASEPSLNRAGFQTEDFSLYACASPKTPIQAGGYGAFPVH
Sequence of Serine/threonine-protein kinase B-raf (Homo sapiens), P15056 [V600E] (P15056 whole entry V600E): as the sequence (P15056 whole entry) above, with V600E counted along it
Sequence of Tyrosine-protein kinase Yes (Homo sapiens) (P07947 2-543 limits assumed): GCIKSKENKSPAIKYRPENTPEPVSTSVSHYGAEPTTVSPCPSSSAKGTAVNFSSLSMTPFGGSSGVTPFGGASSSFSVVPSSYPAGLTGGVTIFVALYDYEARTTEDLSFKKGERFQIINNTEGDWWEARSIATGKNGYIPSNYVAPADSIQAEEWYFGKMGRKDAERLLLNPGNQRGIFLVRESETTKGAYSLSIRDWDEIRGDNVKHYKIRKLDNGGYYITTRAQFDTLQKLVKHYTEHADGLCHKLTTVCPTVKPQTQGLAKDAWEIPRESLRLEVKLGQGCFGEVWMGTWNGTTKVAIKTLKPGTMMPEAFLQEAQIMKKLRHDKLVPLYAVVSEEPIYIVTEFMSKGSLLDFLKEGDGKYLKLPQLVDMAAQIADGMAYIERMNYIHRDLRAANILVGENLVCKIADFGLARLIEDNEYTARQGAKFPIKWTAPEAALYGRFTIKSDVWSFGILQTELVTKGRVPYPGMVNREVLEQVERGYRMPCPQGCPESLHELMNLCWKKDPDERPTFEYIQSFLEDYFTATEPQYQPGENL
Sequence of RAF proto-oncogene serine/threonine-protein kinase (Homo sapiens) (P04049 whole entry): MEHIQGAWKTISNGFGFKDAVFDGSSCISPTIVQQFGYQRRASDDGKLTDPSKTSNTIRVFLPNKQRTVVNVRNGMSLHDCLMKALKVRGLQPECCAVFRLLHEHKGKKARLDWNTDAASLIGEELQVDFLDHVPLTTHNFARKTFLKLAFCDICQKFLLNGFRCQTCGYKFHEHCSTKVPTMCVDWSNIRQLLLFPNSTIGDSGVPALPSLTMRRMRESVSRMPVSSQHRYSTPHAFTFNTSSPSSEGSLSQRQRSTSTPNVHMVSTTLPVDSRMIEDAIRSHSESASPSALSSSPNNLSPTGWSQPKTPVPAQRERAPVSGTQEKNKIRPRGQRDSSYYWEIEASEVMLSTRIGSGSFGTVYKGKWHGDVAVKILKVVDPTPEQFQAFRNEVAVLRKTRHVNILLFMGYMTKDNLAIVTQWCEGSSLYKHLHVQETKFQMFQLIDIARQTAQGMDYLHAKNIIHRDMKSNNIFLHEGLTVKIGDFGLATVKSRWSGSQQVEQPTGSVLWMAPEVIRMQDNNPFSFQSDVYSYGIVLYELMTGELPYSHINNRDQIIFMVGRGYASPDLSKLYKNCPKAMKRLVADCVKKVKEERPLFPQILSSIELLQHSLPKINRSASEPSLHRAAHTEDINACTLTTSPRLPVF

As to `NC(=O)c1sc(-n2cnc3ccc(C(F)(F)F)cc32)cc1OCc1ccccc1Br`, the inhibition in [1] was found to be 2.14%; in experiment [2], 3.5%; in experiment [3], 1.54%; in experiment [4], 1.4%; in experiment [5], 4.1%; in [6] it was 1.91%. For the same compound, the inhibition is 1.02% in experiment [7]; -2.48% in experiment [8]; -3.62% in experiment [9]; 3.13% in [10]; 2.95% in experiment [11]; 2.93% in [12]. The inhibition in [13] is 6.95%; in experiment [14] it was 2.64%; in experiment [15] it was 2.31%; in experiment [16], 6.14%; in experiment [17], 7.4%; in experiment [18], 5.99%. Besides, the results for the inhibition in experiment [19] and in experiment [20] were 6.42% and -1.07%, respectively.
In the case of `COc1cccc(-n2ncc3c(N/N=C/c4ccc(F)cc4)ncnc32)c1`, the inhibition in experiment [1] stood at 2.78%; in experiment [2], 11.4%; in [3] it was 29.7%; in experiment [4], 2.07%; in [5], 3.41%; in [6], 3.58%. Also, the inhibition is 7.87% in experiment [7]; 0.24% in [8]; -1.74% in [9]; 5% in [10]; 9.33% in [11]; 5.87% in experiment [12]. For the same compound, the inhibition in [13] came out at 25.1%; in experiment [14], 2.73%; in experiment [15] it was 2.54%; in experiment [16], 7.43%; in [17], 8.16%; in experiment [18], 5.77%. The inhibition in experiment [19] was found to be 7.05%; in experiment [20], 0.27%.
On to `Fc1ccc(-c2nn3ccccc3c2-c2ccncc2)cc1`, for which the inhibition in [1] was 2.03%; in [2] it was -0.1%; in experiment [3] it was 6.02%; in experiment [4] it was 1.98%; in [5], 2.63%; in experiment [6], -0.06%. In addition, the inhibition was 2.86% in experiment [7]; -0.98% in experiment [8]; -0.08% in [9]; 0.22% in [10]; 1.25% in [11]; 0.18% in [12]. The inhibition in [13] is 5.66%; in experiment [14] it was 0.73%; in experiment [15] it was 2.32%; in experiment [16], 2.84%; in experiment [17] it was 7.13%; in [18], 2.64%. Moreover, the inhibition in experiment [19] is 4.72%; in experiment [20], -1.45%.
With `COC(=O)c1sc(-n2cnc3cc(OC)c(OC)cc32)cc1OCc1ccccc1C(F)(F)F`, the inhibition in experiment [1] is 1.85%; in [2], 3.32%; in experiment [3] it was 17.2%; in experiment [4], 1.32%; in experiment [5], 9.57%; in [6], 2.55%. The inhibition in experiment [7] was 8.27%; in [8], -4.92%; in experiment [9], -3.12%; in experiment [10] it was 2.58%; in [11] it was 2.68%; in experiment [12] it was 6.36%. Also, the inhibition in experiment [13] was 27%; in experiment [14], 1.17%; in [15], 2.18%; in experiment [16] it was 6.09%; in experiment [17] it was 8.51%; in experiment [18] it was 6.02%. Moreover, the inhibition was 6.69% in [19] and 3.34% in [20].
Take `COc1cc2ncn(-c3cc(OCc4ccccc4C(F)(F)F)c(C(=O)N(C)C)s3)c2cc1OC`: the inhibition in experiment [1] was 2.15%; in experiment [2], 0.95%; in experiment [3], 6.42%; in experiment [4] it was -0.21%; in [5] it was 6.59%; in experiment [6], -1.41%. In addition, the inhibition in experiment [7] was 0.81%; in experiment [8], -1.94%; in experiment [9], 1.47%; in [10], 0.67%; in [11], 2%; in [12], 0.64%. For the same compound, the inhibition is 6.88% in [13]; 1.79% in experiment [14]; 1.15% in experiment [15]; -0.22% in experiment [16]; 1.2% in experiment [17]; -0.77% in experiment [18]. Also, the inhibition in experiment [19] was found to be 2.51%; in experiment [20], 0.38%.
On to `CNC(=O)c1cc(-c2ccc(F)cc2)cc(-c2ccc(S(=O)(=O)N3CCCC3)cc2)c1N`, for which the inhibition in experiment [1] was 0.22%; in experiment [2], 0.33%; in experiment [3], 2.93%; in experiment [4] it was 2.17%; in [5] it was -0.47%; in experiment [6] it was 3.03%. The inhibition was 1.85% in experiment [7]; -1.38% in experiment [8]; -1.28% in [9]; 1.59% in [10]; 1.73% in experiment [11]; 2.18% in experiment [12]. Also, the inhibition in experiment [13] was 3.44%; in experiment [14], -0.4%; in experiment [15], -0.59%; in experiment [16], 3.72%; in experiment [17] it was 3.4%; in [18], 3.04%. Moreover, the inhibition in experiment [19] was 3.6%; in [20] it was 0.46%.
Regarding `NS(=O)(=O)c1ccc(N/N=C2\C(=O)Nc3ccc4ncccc4c32)cc1`, the inhibition in [1] was found to be 6.88%; in experiment [2], 8.01%; in [3], 42.4%; in [4], 11%; in experiment [5], 59.6%; in [6] it was 23.9%. In addition, the inhibition amounted to 73.2% in experiment [7]; 35.1% in experiment [8]; 33.5% in experiment [9]; 7.02% in experiment [10]; 41.9% in experiment [11]; 9.32% in experiment [12]. Further, the inhibition in experiment [13] is 48.2%; in experiment [14], 3.49%; in [15], 18.7%; in experiment [16], 15%; in [17] it was 60.2%; in [18], 14.6%. For the same compound, the inhibition in experiment [19] is 60.8%; in experiment [20], -0.71%.
